Test [1] deals with Lysosomal acid glucosylceramidase (Homo sapiens) (UniProt P04062). Nature of the test: Glucocerebrosidase-p2 (AID 348; in the data active = potency below about 10 µM; note: potency is the fitted concentration of half-maximal effect). The following applies: purified GBA, blue fluorogenic substrate, 40 min. Put shortly: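 Compounds titrated from 0.6 nM upwards against 0.2 nM enzyme in pH 5.9 citric acid/KH2PO4, taurocholate, tween-20; blue fluorogenic substrate 80 uM, 40 min room temperature, stopped and read Ex 365/Em 440 for AC50.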

Test [2] in a line: AP1 Signaling Pathway (AID 357; active = well fitted curve in either direction with a large enough effect, not every such curve was filed as active;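 note: ME-180 reporter cells stimulated with EGF at its EC50 level; % is set by controls: 0 for no effect and ±100 for the full control effect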). The following applies: ME-180 AP-1-bla reporter, EGF-induced, beta-lactamase ratio, 5 h; at 7.69 µM (top of the series) unless noted. Put shortly:
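First, ME-180 AP-1-bla cells were cultured overnight at 37 °C in low-serum Opti-MEM. Next, titrated compounds with EC50 EGF were incubated 5 hours. Finally, CCF4 was added for 2.5 hours and the 460/530 nm ratio recorded.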

Test [3] in a line: NFAT Signaling Pathway (AID 444; active = well fitted curve in either direction with a large enough effect, not every such curve was filed as active;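 note: carbachol stimulus at about its EC50 of 1 µM final; % is set by controls: 0 for no effect and ±100 for the full control effect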). Particulars: Jurkat NFAT-bla M1, carbachol, beta-lactamase ratio, 5 h; at 7.69 µM (top of the series) unless noted. In a few lines: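 Jurkat cells with NFAT-driven β-lactamase reporter and co-expressed M1 receptor, stimulated with carbachol (final 1 uM, ~EC50), compound titration, 5 h at 37 °C. CCF4 loaded 1 h at RT; 460/530 nm ratio gave %activity and AC50.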

The nature of test [4]: Stat Signaling Pathway (AID 446; active = well fitted curve in either direction with a large enough effect, not every such curve was filed as active;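 note: ME-180 cervical cancer cells given 40 pM IL-6 alongside compound; SIE-controlled beta-lactamase reporter measured as 460/530 nm FRET emission ratio; % is set by controls: 0 for no effect and ±100 for the full control effect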). Particulars: ME-180 SIE beta-lactamase reporter, IL-6 stimulated, 5 h; series mostly up to 7.69 µM. In a few lines:
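ME-180 cells carrying a SIE-driven beta-lactamase reporter are stimulated with 40 pM IL-6 for 5 h at 37C in the presence of compound. The 460/530 nm FRET substrate ratio is read after 2.5 h at RT. Data are normalised to 300 pM IL-6 and to 125 nM JAK inhibitor controls.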

Test [5] concerns the target Glucocorticoid receptor (Homo sapiens) (UniProt P04150). As to the kind of experiment: GR-GFP Redistribution (AID 450;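 active = compounds whose dose series gives a full or clear partial fitted curve of increased nuclear translocation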; note: potency is the fitted concentration of half-maximal effect). The following applies: U2OS GR-GFP nuclear translocation, laser cytometry, 2 h.
Test [6] has the same target. Nature of the test: GR-EFC Redistribution (AID 451; calls by dose curve; note: potency is the fitted concentration of half-maximal effect). Particulars: CHO-K1 GR-EFC translocation, beta-gal luminescence, 2 h. Put shortly: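 CHO-K1 cells expressing nuclear EA and GR-ED fragments of b-gal; compounds titrated up to 46 uM final, 2 h at 37 C. GR nuclear translocation read as complemented b-gal luminescence after 1 h RT detection.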
Test [7] concerns the target Mitogen-activated protein kinase 10 (Mus musculus) (UniProt Q61831). As to the kind of experiment: JNK3 AlphaScreen Assay (AID 530; active = well fitted curve in either direction with a large enough effect, not every such curve was filed as active;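 note: kinase came from lysate of stimulated human HepG2 cells; signal reports phosphorylation of biotinylated GST-cJun 1-79 at Ser73 with 10 µM ATP; % is set by controls: 0 for no effect and ±100 for the full control effect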). Particulars: JNK3 lysate, c-Jun phosphorylation; series mostly up to 57.1 µM. In a few lines:
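Pre-activated (IL-1β/TNFα) JNK3 in HepG2 lysates phosphorylates biotin-GST-cJun(1-79), 10 uM ATP; anti-phospho-cJun(Ser73) AlphaScreen read at room temperature, pH 7.6 Tris buffer. Compounds pre-incubated 15 min as titrations.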

A short description of test [8]: qHTS Assay for Identification of Small Molecule Agonists for Hypoxia Response Element Signaling Pathway (AID 914; active = well fitted activation curve with a large enough effect in the signal ratio, with a control signal flat, not every such curve was filed as active; the % refers to the signal ratio; note: potency is the fitted concentration of half-maximal effect; for activation: % of control where 0% means no effect). Particulars: ME-180 (cervical carcinoma) HRE-bla reporter, beta-lactamase ratio, CoCl2, 17 h; activation: hits give high values. Put shortly: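 AC50 values come from titration-series %Activity, taken as the 460/530nm ratio of CCF4 fluorescence (excitation 405nm). CellSensor HRE-bla ME-180 cells were treated 17 hours at 37 C with compound plus an EC50 level of CoCl2.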
For orientation: Quantitative high-throughput screening tests each substance at several concentrations.

Test [9] deals with Dual specificity protein kinase CLK4 (Homo sapiens) (UniProt Q9HAZ1). Nature of the test: qHTS Assay for Inhibitors of CDC-like Kinase 4 (Kinase-Glo Assay) (AID 1770). Note: nearly all actives have a fitted effect of over 65% in size. Note: potency is the fitted concentration of half-maximal effect. Particulars: recombinant Clk4, Kinase-Glo ATP depletion luminescence; series mostly up to 66.7 µM. In a few lines:
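Luminescent ATP-depletion read-out (Kinase-Glo) after 4.5 h room-temperature reaction of Clk4 (25 nM final) with RS peptide (100 uM) and ATP (1 uM), pH 7.5 Tris buffer with MgCl2 and DTT.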

For test [10] the target is unchanged. Nature of the test: qHTS Assay for Inhibitors of CDC-like Kinase 4 (ADP-Glo Assay) (AID 1771). Note: nearly all actives have a fitted effect of over 70% in size. Note: potency is the fitted concentration of half-maximal effect. Particulars: recombinant CLK4, ADP-Glo luminescence; series mostly up to 80 µM. Put shortly:
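25 nM Clk4 with 100 uM RS repeat peptide and 1 uM ATP (final) in buffer with 2 mM MgCl2, 0.5 mM EGTA, 2.5 mM DTT, 0.01% Triton X-100; 1 h at room temperature; ADP-Glo luminescence for ADP formed.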

Test [11] shares this target. Nature of the test: qHTS Assay for Inhibitors of CDC-like Kinase 4 (ADP-FP Assay) (AID 1795). Note: nearly all actives have a fitted effect of over 60% in size. Note: potency is the fitted concentration of half-maximal effect. Particulars: Transcreener ADP fluorescence polarization; series mostly up to 50 µM. Put shortly:
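Kinase activity was measured as ADP production using Transcreener orange tracer (4 nM) and ADP antibody (1 ug/mL) fluorescence polarization, with ADP calculated from a calibration curve. The 1 h reaction contained 6.25 nM Clk4, 1 uM ATP and 100 uM RS peptide at pH 7.5 with Mg2+.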

Test [12] concerns the target Ubiquitin carboxyl-terminal hydrolase 1 (Homo sapiens) (UniProt O94782). As to the kind of experiment: Inhibitors of USP1/UAF1: Pilot qHTS (AID 504865). Note: nearly all actives have a fitted effect of over 35% in size. Note: potency is the fitted concentration of half-maximal effect. The following applies: purified USP1/UAF1, Ub-rhodamine cleavage fluorescence; series mostly up to 54.9 µM. In a few lines: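 Deubiquitinase activity followed as kinetic rhodamine fluorescence release from 150 nM Ub-Rho. 1 nM USP1/UAF1 with compound, after 15 min room-temperature preincubation, in HEPES pH 7.8 buffer containing TCEP, EDTA, BSA and Tween-20.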

The nature of test [13]: NCATS anti-infectives library activity on HEK293 viability as a counter-qHTS vs the C. elegans viability qHTS (AID 1745854). The following applies: HEK293 viability counter-screen; series mostly up to 41.8 µM. Put shortly:
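HEK293 cells (1,500/well) exposed 24 hr at 37C to 1:5 titrations, up to 41.7 uM final; counter-screen to a C. elegans viability qHTS. Viability by CellTiter-Glo luminescence after 10 min at room temperature; digitonin as control.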

The target of test [14] is 3',5'-cyclic-AMP phosphodiesterase 4B (Homo sapiens) (UniProt Q07343). Nature of the test: qHTS Assay for Inhibitors of PDE-IV (AID 607; active = well fitted activation curve with a large enough effect in the main read-out, with a control signal flat, not every such curve was filed as active; note: % of control where 0% means no effect). Particulars: HEK293 ACTOne CNG channel cells, membrane potential fluorescence; series mostly up to 22.9 µM. Put shortly:
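HEK293 ACTOne cells with CNG channel (1000/well), endogenous PDE4; membrane potential dye, compounds up to 22.9 uM final. Fluorescence Ex 535/Em 590; RO 20-1724 (100 uM final) as reference.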

For test [15], the target named is Cytochrome P450 1A2 (Homo sapiens) (UniProt P05177). As to the kind of experiment: p450-cyp1a2 (AID 410; calls by dose curve; note: potency is the fitted concentration of half-maximal effect). The following applies: recombinant CYP1A2, luciferin-ME demethylation, luminescence; series mostly up to 57 µM. Put shortly:
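20nM CYP1A2 with 100uM Luciferin-ME (at Km) in 100mM KPO4; compound preincubated 10 min, NADPH regeneration added, 60 min at room temperature. Luciferin quantified by luminescence after detection reagent; normalized to 57 uM furafylline.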

The target in test [16] is Cytochrome P450 2C19 (Homo sapiens) (UniProt P33261). Nature of the test: qHTS Assay for Inhibitors and Substrates of Cytochrome P450 2C19 (AID 899). Note: nearly all actives have a fitted effect of over 60% in size. Note: potency is the fitted concentration of half-maximal effect. Particulars: recombinant CYP2C19, luciferin-H EGE luminescence; series mostly up to 57.1 µM. Put shortly: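 Signal comes from luciferase acting on luciferin released by CYP2C19-mediated hydroxylation of Luciferin-H EGE, 10uM (KM). Assay mix: 5nM enzyme, 50mM KPO4; 60 min at 37C with NADPH regeneration. Data normalized against 57uM ketoconazole.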

Test [17] has as its target Cytochrome P450 3A4 (Homo sapiens) (UniProt P08684). As to the kind of experiment: qHTS Assay for Activators of Cytochrome P450 3A4 (AID 885). Note: nearly all actives have a fitted effect of over 65% in size. Particulars: recombinant CYP3A4, Luciferin-PPXE luminescence, 60 min; series mostly up to 57.1 µM. In a few lines:
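Human CYP3A4 (20 nM) with Luciferin-PPXE at 25 uM (its KM) in 200 mM KPO4; 10 min compound preincubation, then NADPH regeneration and 60 min reaction at RT. Luciferin read by luminescence; normalized to 57 uM ketoconazole full inhibition.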

Values without a mark were called inactive. Inconclusive results are not listed. Calls of active or inactive are those of the source. Unless noted, calls come from the whole dose curve; as a rule, active = well fitted curve in the direction sought with a large enough effect; inconclusive = small, poorly fitted or top-dose-only effect, or another doubt; inactive = no such curve, though single readings can be large; an effect the other way counts as inactive or inconclusive. Bounds are passed on as bounds.

Chain of Ubiquitin carboxyl-terminal hydrolase 1 (Homo sapiens) (O94782 whole entry, looked up): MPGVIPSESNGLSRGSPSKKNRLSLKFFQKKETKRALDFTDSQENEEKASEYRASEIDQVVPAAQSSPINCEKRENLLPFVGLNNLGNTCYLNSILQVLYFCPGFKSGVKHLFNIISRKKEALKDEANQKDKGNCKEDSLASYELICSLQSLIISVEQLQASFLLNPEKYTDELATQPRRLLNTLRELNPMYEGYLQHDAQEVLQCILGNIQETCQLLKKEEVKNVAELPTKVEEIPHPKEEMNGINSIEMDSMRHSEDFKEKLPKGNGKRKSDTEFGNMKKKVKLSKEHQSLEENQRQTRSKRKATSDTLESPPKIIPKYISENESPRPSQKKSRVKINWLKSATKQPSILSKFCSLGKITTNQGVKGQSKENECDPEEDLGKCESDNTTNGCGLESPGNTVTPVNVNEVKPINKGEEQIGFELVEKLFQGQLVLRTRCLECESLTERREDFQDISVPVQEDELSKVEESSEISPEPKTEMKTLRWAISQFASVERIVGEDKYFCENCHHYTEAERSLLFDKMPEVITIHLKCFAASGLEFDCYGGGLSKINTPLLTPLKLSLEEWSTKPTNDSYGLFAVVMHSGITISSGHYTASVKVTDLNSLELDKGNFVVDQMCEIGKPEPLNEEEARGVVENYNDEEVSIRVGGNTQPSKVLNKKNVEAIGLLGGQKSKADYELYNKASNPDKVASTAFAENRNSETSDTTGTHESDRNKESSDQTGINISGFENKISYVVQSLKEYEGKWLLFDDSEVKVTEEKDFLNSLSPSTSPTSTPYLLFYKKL
Chain of Lysosomal acid glucosylceramidase (Homo sapiens) (P04062 whole entry, looked up): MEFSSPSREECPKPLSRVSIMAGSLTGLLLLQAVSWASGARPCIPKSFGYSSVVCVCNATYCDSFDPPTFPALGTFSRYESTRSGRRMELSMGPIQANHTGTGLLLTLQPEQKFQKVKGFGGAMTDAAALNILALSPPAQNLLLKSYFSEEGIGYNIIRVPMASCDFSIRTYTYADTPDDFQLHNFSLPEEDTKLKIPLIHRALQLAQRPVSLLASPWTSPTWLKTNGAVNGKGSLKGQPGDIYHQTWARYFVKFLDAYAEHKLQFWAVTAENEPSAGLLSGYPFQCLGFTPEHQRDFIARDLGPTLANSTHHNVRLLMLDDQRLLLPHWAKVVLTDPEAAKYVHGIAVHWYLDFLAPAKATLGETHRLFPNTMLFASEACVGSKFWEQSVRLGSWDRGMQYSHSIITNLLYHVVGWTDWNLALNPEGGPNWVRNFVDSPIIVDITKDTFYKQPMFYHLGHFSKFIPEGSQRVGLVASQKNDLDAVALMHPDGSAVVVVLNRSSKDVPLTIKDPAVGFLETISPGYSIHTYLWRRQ
Chain of Dual specificity protein kinase CLK4 (Homo sapiens) (Q9HAZ1 whole entry, looked up): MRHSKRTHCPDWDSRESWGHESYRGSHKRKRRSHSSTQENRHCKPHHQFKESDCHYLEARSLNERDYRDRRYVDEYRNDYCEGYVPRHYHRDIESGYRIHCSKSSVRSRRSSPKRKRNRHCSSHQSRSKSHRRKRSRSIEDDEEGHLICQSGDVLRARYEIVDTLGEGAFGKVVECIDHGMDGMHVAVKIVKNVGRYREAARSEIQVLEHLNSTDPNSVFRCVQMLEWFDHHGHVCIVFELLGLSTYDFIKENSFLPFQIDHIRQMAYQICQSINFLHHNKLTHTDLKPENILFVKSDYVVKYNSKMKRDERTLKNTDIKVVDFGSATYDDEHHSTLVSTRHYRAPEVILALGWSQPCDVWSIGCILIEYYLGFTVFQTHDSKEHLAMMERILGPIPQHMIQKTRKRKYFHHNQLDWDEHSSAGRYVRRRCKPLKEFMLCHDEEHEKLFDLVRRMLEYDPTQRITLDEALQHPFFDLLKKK
Chain of Glucocorticoid receptor (Homo sapiens) (P04150 whole entry, looked up, the tested form may be a part): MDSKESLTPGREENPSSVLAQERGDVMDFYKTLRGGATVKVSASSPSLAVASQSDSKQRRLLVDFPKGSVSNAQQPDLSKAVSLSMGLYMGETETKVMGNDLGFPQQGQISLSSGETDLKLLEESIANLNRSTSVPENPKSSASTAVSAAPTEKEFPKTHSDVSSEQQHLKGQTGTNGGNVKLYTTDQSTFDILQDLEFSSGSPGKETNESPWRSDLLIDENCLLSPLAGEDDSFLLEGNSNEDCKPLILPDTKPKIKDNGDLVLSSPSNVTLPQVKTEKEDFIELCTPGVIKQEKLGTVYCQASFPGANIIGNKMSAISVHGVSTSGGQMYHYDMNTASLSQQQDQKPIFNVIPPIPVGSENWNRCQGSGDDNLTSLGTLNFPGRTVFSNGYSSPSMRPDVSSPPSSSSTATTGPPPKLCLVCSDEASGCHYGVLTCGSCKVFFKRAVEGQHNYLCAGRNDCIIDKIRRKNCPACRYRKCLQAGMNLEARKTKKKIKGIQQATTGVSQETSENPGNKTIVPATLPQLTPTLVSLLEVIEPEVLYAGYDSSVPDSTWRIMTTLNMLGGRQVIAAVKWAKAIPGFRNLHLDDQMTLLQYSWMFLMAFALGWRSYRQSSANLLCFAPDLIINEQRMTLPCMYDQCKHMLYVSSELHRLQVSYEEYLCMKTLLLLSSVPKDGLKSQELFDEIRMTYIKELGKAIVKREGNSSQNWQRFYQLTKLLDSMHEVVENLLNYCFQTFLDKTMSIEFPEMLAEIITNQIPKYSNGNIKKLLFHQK
Chain of 3',5'-cyclic-AMP phosphodiesterase 4B (Homo sapiens) (Q07343 whole entry, looked up): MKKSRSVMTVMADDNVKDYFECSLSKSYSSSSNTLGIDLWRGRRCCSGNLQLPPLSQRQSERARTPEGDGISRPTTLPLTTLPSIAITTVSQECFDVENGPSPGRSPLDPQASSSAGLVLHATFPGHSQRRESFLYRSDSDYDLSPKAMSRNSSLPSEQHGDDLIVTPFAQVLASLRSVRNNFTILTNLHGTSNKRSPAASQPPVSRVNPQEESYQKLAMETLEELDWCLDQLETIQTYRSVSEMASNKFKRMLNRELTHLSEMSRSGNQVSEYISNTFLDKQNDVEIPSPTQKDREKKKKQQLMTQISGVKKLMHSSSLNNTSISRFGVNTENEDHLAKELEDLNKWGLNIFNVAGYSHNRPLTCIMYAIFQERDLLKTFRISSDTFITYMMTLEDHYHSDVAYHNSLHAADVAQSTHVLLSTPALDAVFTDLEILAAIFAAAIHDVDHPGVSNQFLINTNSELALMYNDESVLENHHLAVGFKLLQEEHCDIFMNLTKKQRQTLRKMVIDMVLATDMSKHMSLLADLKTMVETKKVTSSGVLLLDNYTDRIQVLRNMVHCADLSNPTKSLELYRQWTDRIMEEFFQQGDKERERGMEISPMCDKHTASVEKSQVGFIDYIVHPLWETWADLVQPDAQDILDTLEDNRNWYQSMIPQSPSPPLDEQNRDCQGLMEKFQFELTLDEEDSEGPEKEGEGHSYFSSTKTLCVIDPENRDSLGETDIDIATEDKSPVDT
Chain of Cytochrome P450 2C19 (Homo sapiens) (P33261 whole entry, looked up): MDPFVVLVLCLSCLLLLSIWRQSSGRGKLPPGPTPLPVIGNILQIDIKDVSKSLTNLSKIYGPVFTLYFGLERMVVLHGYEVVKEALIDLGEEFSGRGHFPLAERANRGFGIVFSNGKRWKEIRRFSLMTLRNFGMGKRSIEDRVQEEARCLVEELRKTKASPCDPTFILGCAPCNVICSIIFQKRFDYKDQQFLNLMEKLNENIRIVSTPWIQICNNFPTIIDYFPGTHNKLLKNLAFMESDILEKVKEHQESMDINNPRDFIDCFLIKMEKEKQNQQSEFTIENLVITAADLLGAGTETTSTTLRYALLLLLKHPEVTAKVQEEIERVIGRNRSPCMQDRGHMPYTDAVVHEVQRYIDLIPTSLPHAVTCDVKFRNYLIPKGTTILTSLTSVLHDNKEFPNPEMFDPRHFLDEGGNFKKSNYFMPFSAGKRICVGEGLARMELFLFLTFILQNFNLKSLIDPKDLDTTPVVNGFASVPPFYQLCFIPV
Chain of Cytochrome P450 3A4 (Homo sapiens) (P08684 whole entry, looked up): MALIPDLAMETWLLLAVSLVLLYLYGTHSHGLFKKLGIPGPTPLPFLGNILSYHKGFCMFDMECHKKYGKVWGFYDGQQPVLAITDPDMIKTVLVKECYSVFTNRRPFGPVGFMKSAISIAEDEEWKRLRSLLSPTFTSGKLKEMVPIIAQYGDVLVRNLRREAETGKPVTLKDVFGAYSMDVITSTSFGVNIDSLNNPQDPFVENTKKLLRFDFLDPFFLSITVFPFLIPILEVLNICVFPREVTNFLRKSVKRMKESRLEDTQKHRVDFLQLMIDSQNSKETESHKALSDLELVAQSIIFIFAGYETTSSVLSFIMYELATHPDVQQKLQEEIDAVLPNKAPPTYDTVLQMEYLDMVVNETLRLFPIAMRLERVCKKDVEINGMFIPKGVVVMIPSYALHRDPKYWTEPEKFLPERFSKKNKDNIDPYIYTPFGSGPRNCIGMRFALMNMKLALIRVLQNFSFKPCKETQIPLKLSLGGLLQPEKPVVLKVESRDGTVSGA
Chain of Cytochrome P450 1A2 (Homo sapiens) (P05177 whole entry, looked up): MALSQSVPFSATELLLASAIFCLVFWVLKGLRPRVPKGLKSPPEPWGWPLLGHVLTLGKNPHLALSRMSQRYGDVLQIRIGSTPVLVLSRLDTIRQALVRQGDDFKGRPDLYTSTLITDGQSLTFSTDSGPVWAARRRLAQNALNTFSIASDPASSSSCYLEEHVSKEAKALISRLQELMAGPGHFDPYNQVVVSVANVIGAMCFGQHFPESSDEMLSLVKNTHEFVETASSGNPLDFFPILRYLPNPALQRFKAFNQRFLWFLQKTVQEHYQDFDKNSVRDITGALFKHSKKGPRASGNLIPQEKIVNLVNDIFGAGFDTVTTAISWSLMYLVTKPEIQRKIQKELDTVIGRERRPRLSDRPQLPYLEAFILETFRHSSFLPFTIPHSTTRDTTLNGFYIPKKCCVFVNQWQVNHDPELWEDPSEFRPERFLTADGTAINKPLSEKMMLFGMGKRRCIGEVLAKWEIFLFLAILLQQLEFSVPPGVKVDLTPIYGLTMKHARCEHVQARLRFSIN

With `O=c1c(CCc2ccccc2)nc2cnc(N3CCOCC3)nc2n1-c1ccccc1`, the Potency is above 11.4 µM in test [1], above 9.22 µM in test [5] and above 46 µM in [6]. Moreover, the activity change, negative = inhibition is 1.07% in test [2] and 1.96% in test [3]. In addition, the compound was classed as inactive in test [4]. Further, the Potency entry in test [7], in test [9], in [10], in test [11] and in test [12] was “inactive” each time. In addition, the activation in [8] was -5.71%.
Turning to `CCCCCCCCOC(=O)c1cc(O)c(O)c(O)c1`, the Potency result in test [13] is “inactive”.
Consider `Cc1cccc(CNc2ncncc2-c2ccccc2CN(C)C)c1`, for which the Potency in test [1] is above 11.4 µM; in [6], above 46 µM. The activity change, negative = inhibition in test [2] is 1.18%. For the same compound, the Potency entry in [7], in test [14], in [9], in [10], in [11] and in test [12] was “inactive” each time.
On to `COc1ncc2nc(-c3ccccc3)c(=O)n(CCc3ccccc3)c2n1`, for which the Potency was above 11.4 µM in [1], above 9.22 µM in [5] and above 46 µM in test [6]. The activity change, negative = inhibition in [2] is -6.17%. The compound was classed as inactive in [4]. Besides, the Potency entry in test [7], in test [9], in [10], in [11] and in test [12] was “inactive” throughout.
As to `CCNc1ncc2ncc(=O)n(Cc3cccc(OC)c3)c2n1`, the Potency was above 11.4 µM in test [1]; 3.98 µM (active) in [15]; above 9.22 µM in test [5]; above 46 µM in [6]; 2 µM (active) in test [16]; 3.16 µM (active) in test [9]. Moreover, the Potency in [10] was 3.16 µM (active); in test [11] it was 11.2 µM (active). Moreover, the activity change, negative = inhibition in [2] is -7.38%; in test [3], 8.9%. The call in test [4] was inactive. The Potency entry in test [7] and in test [12] was “inactive” each time.
As for `O=C(O)c1cc(O)c2c(c1)[C@H]([C@H]1c3cc(C(=O)O)cc(O)c3C(=O)c3c(O[C@@H]4OC(CO)C(O)C(O)C4O)cccc31)c1cccc(O[C@@H]3OC(CO)C(O)C(O)C3O)c1C2=O` (stereo partly drawn), in [17], the outcome was inactive. Further, in [12], the Potency was 10 µM (active). Also, the Potency result in test [13] was “inactive”.
On to `COCCn1c(=O)c(-c2cccc(C#N)c2)nc2cnc(OCc3ccccc3)nc21`, for which the Potency was above 11.4 µM in test [1], 12.6 µM (active) in test [15], above 9.22 µM in test [5] and above 46 µM in test [6]. The activity change, negative = inhibition in [2] was -20.4%; in test [3], -5.35%. In addition, the Potency entry in test [14], in [16], in test [9], in [10], in test [11] and in [12] was “inactive” in each case. Also, the result in test [17] was inactive.
As for `COc1ccc2c(O[C@H]3CC4C(=O)N(C)CCCC/C=C\[C@@H]5C[C@@]5(C(=O)NS(=O)(=O)C5CC5)NC(=O)[C@@H]4C3)cc(-c3nc(C(C)C)cs3)nc2c1C` (stereo partly drawn), the Potency entry in test [13] was “inactive”.
Take `CCNc1ncc2nc(-c3ccc(OC)cc3)c(=O)n(C)c2n1`: the values for the Potency in test [1], in test [6] and in test [8] were above 11.4 µM, above 46 µM and 3.98 µM (active), respectively. Besides, the activity change, negative = inhibition in test [2] was 22.4%. For the same compound, the Potency entry in test [7], in test [9], in test [10] and in test [11] was “inactive” throughout.
Turning to `O=c1c(CCc2ccccc2)nc2cnc(Nc3ccccc3)nc2n1C[C@H]1CCCO1`, the Potency in test [1] was above 11.4 µM; in test [5] it was above 9.22 µM. The activity change, negative = inhibition in [2] was 16.4%. For the same compound, the compound was classed as inactive in test [4]. Besides, the Potency entry in test [7], in test [9], in test [10] and in test [11] was “inactive” in each case.

These data come from PubChem BioAssay (NCATS).
